Experimental findings from a collection of fitness landscapes (doi:10.1126/science.1257360) are described below.

Sequences and labels used below:
B1: PhoQ; a variant is named by its letters at X, in order, P23837 (parent)
chain: MKKLLRLFFPLSLRVRFLLATAAVVLVLSLAYGMVALIGYSVSFDKTTFRLLRGESNLFYTLAKWENNKLHVELPENIDKQSPTMTLIYDENGQLLWAQRDVPWLMKMIQPDWLKSNGFHEIEADVNDTSLLLSGDHSIQQQLQEVREDDDDAEMTHSVAVNVYPATSRMPKLTIVVVDTIPVELKSSYMVWSWFIYVLSANLLLVIPLLWVAAWWSLRPIEALAKEVRELEEHNRELLNPATTRELTSLVRNLNRLLKSERERYDKYRTTLTDLTHSLKTPLXXLQXXLRSLRSEKMSVSDAEPVMLEQISRISQQIGYYLHRASMRGGTLLSRELHPVAPLLDNLTSALNKVYQRKGVNISLDISPEISFVGEQNDFVEVMGNVLDNACKYCLEFVEISARQTDEHLYIVVEDDGPGIPLSKREVIFDRGQRVDTLRPGQGVGLAVAREITEQYEGKIVAGESMLGGARMEVIFGRQHSAPKDE

Over roughly 140,000 sequences, “enrichment ratio after two sorts for PhoP signalling” has its median near 0; the highest 2% begin near 11. Many of the other results were omitted from the sample, so the highest values are more common in it than they were.

The variants in this assay derive from B1. The experiment in a line: enrichment ratio after two sorts for PhoP signalling (ratio (wild type AVST 3.29)); higher = more functional. The conditions noted are these: with PhoP (E. coli).
On to QEIS, for which the enrichment ratio was at most 0.25.
For TEIV the value was at most 0.25; for MEIS, 13.8; for MEIV, 6.05.
Turning to TEIS, the enrichment ratio was 11.4.
As to FGMP, the enrichment ratio is at most 0.25.
For MYAF the value was at most 0.25; for NHMI, at most 0.25; for THMI, 26.1.
For NHMV the value was at most 0.25; for NEMS, at most 0.25; for THMV, 8.19.
Turning to NEMV, the enrichment ratio was 14.8.
In the case of NEMI, the enrichment ratio was 29.
For the variant NEMD, the enrichment ratio is at most 0.25.
Take SHMI: the enrichment ratio amounted to 5.85.
The same measure for DIIV: at most 0.25; for DPWI: at most 0.25.
For ARSS the value was 0.56; for QLGI, at most 0.25.
The same measure for HQLC: at most 0.25; for HNDG: at most 0.25; for HGKL: at most 0.25.
For the variant YYLC, the enrichment ratio was at most 0.25.
Consider YTLC, for which the enrichment ratio came to 11.3.
For AYLC the value was 0.263.
For FTLC the value was 6.55; for KQLC, at most 0.25.
The same measure for IILC: at most 0.25.
As to AILC, the enrichment ratio came out at 7.86.
For TKLC, the enrichment ratio turned out to be 19.8.
The same measure for SALC: 12; for HKLC: at most 0.25.
The same measure for MKLC: at most 0.25; for ATLC: 13.2.
As to KVHY, the enrichment ratio was at most 0.25.
RTKV: the enrichment ratio is at most 0.25.
As for APDH, the enrichment ratio is at most 0.25.
With RGMG, the enrichment ratio is at most 0.25.
For KYLC the value was at most 0.25.
The same measure for KDLC: at most 0.25; for SCLC: 12.4; for SPLC: at most 0.25.
The same measure for SGNS: at most 0.25; for STLC: 13.2; for ADLC: 3.37.
On to SWLC, for which the enrichment ratio is at most 0.25.
Turning to DFLC, the enrichment ratio was at most 0.25.
On to LWLC, for which the enrichment ratio was at most 0.25.
The same measure for SGLC: 20.7; for TDLC: 11.7.
The same measure for HWIF: at most 0.25; for MFWN: at most 0.25; for AMSS: 9.96.
The same measure for WMWY: at most 0.25; for SELC: 20.4; for SLLC: 7.49.
For the variant SKTC, the enrichment ratio came to 11.1.
For TPLC the value was at most 0.25; for SKKC, at most 0.25; for GTLC, 10.
On to SFLC, for which the enrichment ratio was 4.52.
The same measure for SNLC: 11.3; for SKLC: 12.6.
Turning to SRLC, the enrichment ratio was at most 0.25.
For TTLC the value was 14.4.
Turning to LTLC, the enrichment ratio is at most 0.25.
As for VGMT, the enrichment ratio was at most 0.25.
Turning to NFAS, the enrichment ratio was at most 0.25.
Regarding AWLG, the enrichment ratio was at most 0.25.
With PRVI, the enrichment ratio was at most 0.25.
The same measure for THYW: at most 0.25; for ELGT: at most 0.25.
The same measure for FGYD: at most 0.25; for EVSM: 7.73; for SNGS: 9.33.
For the variant SNNY, the enrichment ratio stood at 8.91.
STNM: the enrichment ratio came out at 11.4.
For SLNM the value was at most 0.25; for SNNM, 13.1; for SQNM, 1.65.
Take SNGM: the enrichment ratio was found to be 15.3.
The same measure for SNRM: at most 0.25.
For SNGY the value was 12.6; for YTNM, at most 0.25; for SRGY, at most 0.25.
The same measure for SNGD: at most 0.25; for RSCE: at most 0.25; for QIIS: at most 0.25.
As to TQLR, the enrichment ratio is 2.23.
On to LNRD, for which the enrichment ratio was 0.657.
Take EFTP: the enrichment ratio is at most 0.25.
The same measure for NIED: at most 0.25; for HGTL: 6.22; for FDCM: at most 0.25.
Take SDCM: the enrichment ratio stood at 17.2.
For MHCM the value was at most 0.25.
The same measure for SVCM: 14.2; for SECM: 38.2.
The same measure for MTCM: 12.2; for SPCM: at most 0.25.
SYCM: the enrichment ratio is at most 0.25.
For SVCK the value was 9.8.
For SRCM the value was 9.77; for MTCK, at most 0.25.
Turning to SVCE, the enrichment ratio was found to be 2.84.
For KPWY the value was at most 0.25; for TYSW, at most 0.25; for HHAG, at most 0.25.
For the variant IFAS, the enrichment ratio is at most 0.25.
Consider MQIG, for which the enrichment ratio was at most 0.25.
As to WLCM, the enrichment ratio was at most 0.25.
For the variant RTCM, the enrichment ratio is at most 0.25.
The same measure for FTCM: 7.68; for YHCM: at most 0.25.
For TTCM the value was 24.5; for YTCM, 11.5; for ITCM, 1.
For NTCM the value was at most 0.25; for STCM, 13.3; for SLCM, 16.9.
As for LTCM, the enrichment ratio is at most 0.25.
The same measure for PLCM: at most 0.25.
For RMAR, the enrichment ratio is at most 0.25.
For the variant LPWH, the enrichment ratio is at most 0.25.
The same measure for KMFP: at most 0.25; for IDIW: at most 0.25; for DRHH: at most 0.25.
Take ITAF: the enrichment ratio is at most 0.25.
The same measure for TAMG: 17.2.
In the case of KAMN, the enrichment ratio is at most 0.25.
The same measure for TAMN: 59.7.
For KANV the value was at most 0.25; for TANV, 17.9.
Take TAVC: the enrichment ratio turned out to be 1.35.
For TAVG the value was at most 0.25.
For YANV the value was at most 0.25; for NAMN, at most 0.25.
For the variant TATV, the enrichment ratio was found to be 13.6.
The same measure for KATV: at most 0.25.
For YATV the value was at most 0.25; for YFEP, at most 0.25.
For NMRI the value was at most 0.25; for YHGP, at most 0.25.
With TWHF, the enrichment ratio was at most 0.25.
As for LTFD, the enrichment ratio is at most 0.25.
Regarding HWNR, the enrichment ratio is at most 0.25.
For WEAV the value was at most 0.25.
The same measure for KAMP: at most 0.25.
Consider WWAY, for which the enrichment ratio was at most 0.25.
For LLHT the value was at most 0.25; for HMSL, at most 0.25; for PQVE, at most 0.25.
